Source: PubChem (NMMLSC)
Shown are actives, neighbours in structure and some others; about 1.2% of the full set was active somewhere.
RGS7-Gao: regulators of human RGS7-Galphao interaction | P09471 | Multiplexed bead flow cytometry, RGS7-Galphao binding; actives lie on both sides | binding response (% of control), % at 10 µM | 220,000 tested, 0.35% active; in the data active = binding response below about 49% or above about 150%; inconclusive = no clear call, values can overlap the other calls; inactive = in between;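 also: fluorescent Galphao held in activated GDP-AlF4 state binding bead-coupled RGS7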
Target sequence (P09471 whole entry, looked up): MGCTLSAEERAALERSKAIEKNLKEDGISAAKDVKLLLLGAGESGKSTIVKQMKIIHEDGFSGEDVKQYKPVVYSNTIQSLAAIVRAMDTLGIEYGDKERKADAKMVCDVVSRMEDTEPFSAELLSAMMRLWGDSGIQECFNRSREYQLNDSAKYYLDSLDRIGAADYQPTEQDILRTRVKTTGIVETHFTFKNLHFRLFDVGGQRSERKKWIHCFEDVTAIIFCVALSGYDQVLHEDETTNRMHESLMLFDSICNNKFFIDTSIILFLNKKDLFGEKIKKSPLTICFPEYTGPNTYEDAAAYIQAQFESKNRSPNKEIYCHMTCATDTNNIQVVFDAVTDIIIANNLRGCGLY
RGS8-Gao: human RGS8-Galphao interaction regulation. response (percent of control binding), % at 10 µM. 220,000 tested, 0.34% active. P09471. multiplexed bead flow cytometry, RGS8-Galphao binding; actives lie on both sides. AID 1423; in the data active = response below about 60% or above about 140%; inactive = in between;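 also: Galphao activated as the GDP aluminium fluoride complex binding bead-coupled RGS8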
GSH fluor: GSH bead compound fluorescence profile; GSH beads flow cytometry, compound fluorescence 488/530 nm; stronger effect = higher value; fluorescence (KMESF) at 10 µM; 190,000 tested, 0.25% active; in the data active = fluorescence above about 89;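 also: glutathione beads carrying GST-tagged Bcl family fusion proteins plus one bare bead set; values are compound well signal with DMSO vehicle wells as background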
RGS16-Gao HTS: RGS16-Galphao interaction regulator (human); O15492+P09471; binding response (% of control), % at 10 µM; bead-based flow cytometry RGS16-Galphao binding, fluorescence; actives lie on both sides; 220,000 tested, 0.38% active;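 also: Galphao activated by GDP with aluminum fluoride before binding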
Target sequence (O15492 whole entry, looked up): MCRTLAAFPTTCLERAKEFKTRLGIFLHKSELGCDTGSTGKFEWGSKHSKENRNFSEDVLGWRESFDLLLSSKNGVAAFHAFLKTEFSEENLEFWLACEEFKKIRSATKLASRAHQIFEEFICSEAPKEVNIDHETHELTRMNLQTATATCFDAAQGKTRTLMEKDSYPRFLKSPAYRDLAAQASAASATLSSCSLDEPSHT
Target sequence (P09471 whole entry, looked up): as the sequence (P09471 whole entry, looked up) above
RGS4-Gao reg: human RGS4-Galphao interaction regulation; P09471; 220,000 tested, 0.33% active; AID 1415; Multiplexed bead flow cytometry, RGS4-Galphao binding; actives lie on both sides; binding response (% of control), % at 10 µM; in the data active = binding response below about 49% or above about 150%; inactive = in between;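 also: fluorescent Galphao activated with aluminum fluoride binding bead-coupled RGS4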
Avidin fluor: avidin bead compound fluorescence profile; Avidin beads, compound fluorescence 488/530 nm, flow cytometry; stronger effect = higher value; fluorescence (KMESF) at 10 µM; 220,000 tested, 0.38% active; AID 1775; in the data active = fluorescence above about 47
RGS4-Gao HTS: regulators of human RGS4-Galphao interaction; shares compounds with RGS16-Gao HTS; multiplexed bead flow cytometry, RGS–Galpha-o binding; RGS4–Galpha-o binding response, % at 10 µM; 1,600 tested, 99% active; AID 1504;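 also: fluorescently labeled Galpha-o bound to GDP with aluminium fluoride binding biotinylated RGS beads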
Biotin-avidin: counter-screen: compounds disrupting biotin binding to avidin beads. shares compounds with RGS16-Gao HTS. streptavidin beads, fluorescein-biotin binding, flow cytometry. inhibition, % at 10 µM. AID 1783. 1,700 tested, under 10 active;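 active = inhibition above 50%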;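 also: median green fluorescence of gated singlet beads compared with DMSO control wells; 0% = DMSO wells and 100% = complete loss of bead fluorescence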
RGS8-Gao single: RGS8-Galphao interaction regulation, single point confirmation. shares compounds with RGS16-Gao HTS. bead-based flow cytometry RGS8-Galphao binding, fluorescence; actives lie on both sides. binding response (% of control), % at 10 µM. 1,700 tested, 3% active; in the data active = binding response below about 72% or above about 130%; inactive = in between;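 also: Galphao activated as GDP AlF4 complex before binding bead RGS8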
RGS7-Gao confirm: RGS7-Galphao interaction regulation, single point confirmation; shares compounds with RGS16-Gao HTS; AID 1837; bead-based flow cytometry RGS7-Galphao binding; actives lie on both sides; response (percent of control binding), % at 10 µM; 1,700 tested, 7.8% active; in the data active = response below about 75% or above about 130%; inactive = in between;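 also: fluorescent Galphao activated with GDP and aluminum fluoride binding bead-coupled RGS7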
RGS16-Gao conf: confirmation of regulators of human RGS16-Galphao interaction; shares compounds with RGS16-Gao HTS; bead-based flow cytometry, RGS16-Galphao binding; actives lie on both sides; response (% of control binding), % at 10 µM; 1,700 tested, 4% active; AID 1838; in the data active = response below about 74% or above about 130%; inactive = in between;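 also: Galphao activated as the GDP aluminium fluoride complex binding bead-coupled RGS16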
RGS4-Gao single: confirmation of regulators of human RGS4-Galphao interaction. RGS4-Galphao binding, multiplexed bead flow cytometry; actives lie on both sides. shares compounds with RGS16-Gao HTS. 1,700 tested, 4% active. binding response (% of control), % at 10 µM. AID 1840; in the data active = binding response below about 74% or above about 130%; inactive = in between
RGS19-Gao conf: RGS19-Galphao interaction regulation, single point confirmation. 1,700 tested, 5% active. bead-based flow cytometry RGS19-Galphao binding; actives lie on both sides. shares compounds with RGS16-Gao HTS. response (percent of control binding), % at 10 µM; in the data active = response below about 50% or above about 160%; inactive = in between;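 also: 100% = no compound control and 0% = blank background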
An asterisk follows results filed as active; ? = inconclusive; . = not tested or not shown; [ ] = remark or other dose. Unless noted, no rule for the calls is given here.

SMILES	RGS7-Gao	RGS8-Gao	GSH fluor	RGS16-Gao HTS	RGS4-Gao reg	Avidin fluor	Biotin-avidin	RGS8-Gao single	RGS7-Gao confirm	RGS16-Gao conf	RGS4-Gao single	RGS19-Gao conf	others
CCOC(=O)c1cc(C)n(CCc2cnc[nH]2)c1C	103	100	14	104	100	33	.	.	.	.	.	.
Cc1cc(Cl)nc(N)n1	112	146*[activator]	9	311	114	5	-2	96	93	96	96	100	RGS4-Gao HTS=114*
O=C(CN1CC=C(c2ccccc2)CC1)Nc1cc(Cl)ccc1Cl	104	100	4	101	104	11	.	.	.	.	.	.
CCSC1=NN1c1cc(C)nc(N)n1	?	102	.	97	102	9	.	.	.	.	.	.
Cc1c(N=Nc2c(O)n(C)c(=O)n(C)c2=O)c(=O)n(-c2ccccc2)n1C	66	58*	12	1	65	6	1	100	99	98	102	92	RGS4-Gao HTS=65*
CCN1CCN(c2ccc([N+](=O)[O-])cc2C(=O)OC)CC1	99	102	15	107	101	13	.	.	.	.	.	.
Cc1nc2ccccc2c(=O)n1-c1cccnc1	101	102	49	102	107	8	.	.	.	.	.	.
COC(=O)C(O)(c1ccc(NC(=S)NC(=O)c2ccc(Cl)cc2Cl)cc1)C(F)(F)F (centres undefined)	101	103	9	99	102	14	.	.	.	.	.	.
CCOC(=O)c1ccc(N=C(C)c2c(O)[nH]c(=O)[nH]c2=O)cc1	?	100	.	100	98	3	.	.	.	.	.	.
N#CC(C#N)=Cc1ccc(N2CCCC2)cc1	668*[activator]	71	20	150	184*[activator]	118*	1	102	103	103	104	86
O=c1c2ccccc2nc(-c2ccco2)n1-c1cccnc1	100	104	273*	103	104	8	.	.	.	.	.	.
O=C(Nc1ccccc1)c1cc([N+](=O)[O-])ccc1N1CCNCC1	?	59*	12	96	89	5	-2	104	101	105	104	93	RGS4-Gao HTS=89*
NC1=NC(=O)C(c2ccccc2)O1 (centres undefined)	104	102	69	99	100	8	.	.	.	.	.	.
O=C(Cc1ccccc1)OCn1nnc2ccccc2c1=O	102	88	126*	50	102	4	.	.	.	.	.	.
CCCCC1(CN2CCCC2=O)C(=O)NC(=O)NC1=O	96	98	18	101	96	24	.	.	.	.	.	.
CCC(=NCCN1CCCCC1)c1c(O)n(C)c(=O)n(C)c1=O	104	103	33	115	107	15	.	.	.	.	.	.
O=c1[nH]c(=O)n(Cc2ccc(F)cc2)c(O)c1C=NCCCO	156*[activator]	97	17	107	110	122*	-1	98	95	96	97	99	RGS4-Gao HTS=110*
NCCCCCC(=O)OC1N=C(c2ccccc2Cl)c2cc(Br)ccc2NC1=O (centres undefined)	98	104	11	105	106	6	.	.	.	.	.	.
Cc1c2ccncc2c(C)c2c1[nH]c1ccccc12	128	92	18	78	154*[activator]	15	0	94	76	89	84	72
COc1cccc(C(=O)C2CCCN(Cc3ccc4nsnc4c3)C2)c1 (centres undefined)	26*	48*	17	89	72	2	0	109	118	111	107	106	RGS4-Gao HTS=72*
O=c1[nH]c(=S)n(Cc2ccc(F)cc2)c(O)c1/C=N/N1CCCCC1	112	100	35	60	108	487*	.	.	.	.	.	.
C#CC(CC)(CC)NC(=O)Nc1ccc(OCC)cc1	91	101	14	103	98	11	.	.	.	.	.	.
CCN1CCN(c2cc(N3CCCC3)c(F)cc2[N+](=O)[O-])CC1	112	122	17	184*[activator]	108	12	-2	98	62*	78	79	64	RGS4-Gao HTS=108*
CC(Cc1ccccc1)[n+]1cc(/N=C(\N)[O-])on1 (centres undefined)	109	104	15	100	112	10	.	.	.	.	.	.
CCOP(=S)(OCC)c1ccc(N(C)C)cc1	116	149*[activator]	65	329	123	13	0	100	100	99	100	89	RGS4-Gao HTS=123*
SMILES	RGS7-Gao	RGS8-Gao	GSH fluor	RGS16-Gao HTS	RGS4-Gao reg	Avidin fluor	Biotin-avidin	RGS8-Gao single	RGS7-Gao confirm	RGS16-Gao conf	RGS4-Gao single	RGS19-Gao conf	others
COc1ccc(C2CN(C)CC2C(=O)c2ccc(C)cc2)cc1Cl (centres undefined)	112	115	24	112	110	29	.	.	.	.	.	.
Cc1ccc(S(=O)(=O)N2CCCCC2)cc1NC(=O)CN1CC=C(c2ccccc2)CC1	122	142*[activator]	18	332	118	14	0	111	114	110	112	107	RGS4-Gao HTS=118*
C=CCn1c(O)c(C(CC)=NC(C)c2ccccc2)c(=O)[nH]c1=O (centres undefined)	100	101	6	92	99	11	.	.	.	.	.	.
COc1ccc(C(=O)OC2CC[C@@]3(C)C4CCC5[C@]6(O)CC(O)[C@@]7(O)C(CN8CC(C)CCC8[C@@]7(C)O)[C@]6(O)C[C@@]53O[C@]24O)cc1OC (some centres undefined)	?	121	.	130	136	7	.	.	.	.	.	.
O=c1c2ccccc2nc(-c2ccco2)n1-c1ccccn1	101	102	261*	105	106	7	.	.	.	.	.	.
Cc1cc(OC(=O)N(C)C)n(-c2ccccc2)n1	?	9.2*	.	-15*	-23*	-2	0	100	85	95	92	72
CC(C)n1cc(C(=O)N(CC(=O)NC2CCCC2)Cc2ccccc2)cn1	127	104	22	106	107	68*	.	.	.	.	.	.
CN1C(=O)NC(=O)/C(=C/c2ccc([N+](=O)[O-])o2)C1=O	?	58*	.	41	88	4	.	.	.	.	.	.	RGS4-Gao HTS=88*
